Results filed as inconclusive are left out. The source made the active and inactive calls. Unless noted, the call rests on the fitted dose curve; in most records, active means well fitted curve in the direction sought with a large enough effect in the repeat runs; inconclusive means weak or mixed curves; inactive means no such curve, though single readings can be large; an effect the other way counts as inactive or inconclusive.
Tests used:
[1] = qHTS assay to identify small molecule antagonists of the estrogen related receptor (ERR) signaling pathway from Tox21 library - cell viability counter screen (AID 1224834); further: nearly all actives have a fitted effect of over 30% in size
Method in brief: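 CellTiter-Fluor fluorescence measured; ERR cells; 17.5 h compound incubation at 37 C; 30 min reagent step.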

[2] = biological target: Luciferin 4-monooxygenase (Photinus pyralis) (UniProt P08659); experiment: qHTS assay to identify small molecule inhibitors of firefly luciferase (AID 1224835); further: nearly all actives have a fitted effect of over 25% in size; further: potency means the concentration at half of the fitted maximal effect
Sequence of Luciferin 4-monooxygenase (Photinus pyralis) (P08659 whole entry, looked up): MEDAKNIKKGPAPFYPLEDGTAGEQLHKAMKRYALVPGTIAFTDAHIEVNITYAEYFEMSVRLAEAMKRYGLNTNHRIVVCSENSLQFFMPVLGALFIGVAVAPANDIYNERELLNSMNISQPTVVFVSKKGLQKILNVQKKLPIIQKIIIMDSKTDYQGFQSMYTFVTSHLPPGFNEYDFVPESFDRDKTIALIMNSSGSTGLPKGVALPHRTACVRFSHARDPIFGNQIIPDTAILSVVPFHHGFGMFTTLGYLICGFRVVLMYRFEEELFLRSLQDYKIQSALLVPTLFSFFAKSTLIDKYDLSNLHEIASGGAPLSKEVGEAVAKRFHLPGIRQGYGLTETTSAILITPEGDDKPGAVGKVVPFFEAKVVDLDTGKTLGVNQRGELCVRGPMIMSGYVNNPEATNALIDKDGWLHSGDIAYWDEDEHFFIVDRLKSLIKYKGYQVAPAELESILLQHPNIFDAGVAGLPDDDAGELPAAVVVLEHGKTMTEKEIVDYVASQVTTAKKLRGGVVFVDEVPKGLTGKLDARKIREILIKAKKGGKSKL
Method in brief: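 Biochemical qHTS: compounds run as interplate titrations against purified firefly enzyme, with D-luciferin and ATP each at its KM concentration. Light output recorded by CCD imaging.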

[3] = qHTS assay to identify small molecule agonists of the constitutive androstane receptor (CAR) signaling pathway - cell viability counter screen (AID 1224836); further: series mostly up to about 92 µM; nearly all actives have a fitted effect of over 45% in size
Method in brief: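 Double-stable HepG2 hepatoma cells (hCAR plus CYP2B6-2.2kb) are treated for 23 h at 37 C with test compounds in 15-point concentration series. PK11195 at 0.75 uM final is co-added. Cell viability is quantified by CellTiter-Fluor.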

[4] = qHTS assay to identify small molecule antagonists of the constitutive androstane receptor (CAR) signaling pathway - cell viability counter screen (AID 1224837); further: series mostly up to about 92 µM; nearly all actives have a fitted effect of over 45% in size
Method in brief: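 Using CellTiter-Fluor, viability is scored in HepG2 cells stably carrying hCAR and a 2.2kb CYP2B6 reporter after 23 hr compound exposure across 15 concentrations, with CITCO present at 50 nM.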

[5] = qHTS assay to identify small molecule antagonists of the estrogen related receptor signaling pathway with the pleiotropic PPARgamma coactivator (PGC) from Tox21 10K library - cell viability counter screen (AID 1224840; active means well fitted cell-killing curve with a large enough effect in the repeat runs, not every such curve was filed as active; further: nearly all actives have a fitted effect of over 40% in size)
Method in brief: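 Here the PGC/ERR cells serve as a cytotoxicity control: they are exposed to compounds for 17.5 hours at 37 C, and live-cell signal is quantified using CellTiter-Fluor fluorescence.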

[6] = qHTS assay to identify small molecule antagonists of the estrogen related receptor signaling pathway with the pleiotropic PPARgamma coactivator (PGC) from Tox21 10K library (AID 1224841; call rule not given here; further: series mostly up to about 92 µM; actives are mostly falling curves and most rising ones were filed inactive; nearly all actives have a fitted effect of over 50% in size)
Method in brief: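 Each well held 2,000 PGC/ERR cells, pre-incubated six hours (37 C, 5% CO2). Test substances in DMSO were added by pin tool and left for 18 h at 37 C before luciferase detection by One-Glo.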

[7] = qHTS assay to identify small molecule agonists of the estrogen related receptor signaling pathway with the pleiotropic PPARgamma coactivator (PGC) from Tox21 10K library (AID 1224842); further: nearly all actives have a fitted effect of over 15% in size
Method in brief: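 PGC/ERR reporter cell line, 2,000 cells per well, incubated 6 h at 37 C before 23 nL compound in DMSO was added. After 18 h at 37 C, One-Glo luminescence read following 30 min at room temperature.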

[8] = biological target: Thyrotropin receptor (Homo sapiens) (UniProt P16473); experiment: qHTS assay to identify small molecule agonists of the thyroid stimulating hormone receptor (TSHR) signaling pathway (AID 1224843; calls by dose curve; further: nearly all actives have a fitted effect of over 45% in size; further: potency means the concentration at half of the fitted maximal effect)
Sequence of Thyrotropin receptor (Homo sapiens) (P16473 whole entry, looked up): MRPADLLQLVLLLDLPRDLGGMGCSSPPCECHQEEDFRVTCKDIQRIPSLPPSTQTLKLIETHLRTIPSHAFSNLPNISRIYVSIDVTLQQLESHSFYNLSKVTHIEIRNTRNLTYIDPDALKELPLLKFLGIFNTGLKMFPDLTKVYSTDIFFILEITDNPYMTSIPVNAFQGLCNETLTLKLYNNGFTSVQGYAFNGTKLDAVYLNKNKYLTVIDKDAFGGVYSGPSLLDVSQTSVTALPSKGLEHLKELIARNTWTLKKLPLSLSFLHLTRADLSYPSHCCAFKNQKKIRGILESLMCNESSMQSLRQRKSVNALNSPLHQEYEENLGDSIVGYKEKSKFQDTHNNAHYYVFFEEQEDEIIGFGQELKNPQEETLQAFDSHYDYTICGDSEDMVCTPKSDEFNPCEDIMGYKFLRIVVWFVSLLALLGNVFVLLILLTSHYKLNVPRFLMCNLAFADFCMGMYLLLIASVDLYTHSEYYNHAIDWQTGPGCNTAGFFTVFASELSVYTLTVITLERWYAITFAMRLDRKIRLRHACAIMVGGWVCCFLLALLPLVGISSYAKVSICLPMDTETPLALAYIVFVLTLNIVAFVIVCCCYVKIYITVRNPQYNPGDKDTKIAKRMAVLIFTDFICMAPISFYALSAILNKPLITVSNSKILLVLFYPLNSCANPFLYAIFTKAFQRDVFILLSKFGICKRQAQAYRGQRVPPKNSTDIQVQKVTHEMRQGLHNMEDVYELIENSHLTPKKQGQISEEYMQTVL
Method in brief: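 Steps: seed 800 TSHR-HEK293 cells per well; add test compound and hold 30 min at ambient temperature; dispense cAMP-d2 then anti-cAMP cryptate; incubate 1 h at ambient; measure fluorescence intensity.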

Measured: Potency

N#CN=C1SCCN1Cc1ccc(Cl)nc1
inactive: all assays above

CCOC(=O)COc1ccc(Cl)cc1Cl
active: [2] 35.6 µM
inactive: [1] | [3] | [4] | [5]

C=CC1(C)OC(=O)N(c2cc(Cl)cc(Cl)c2)C1=O (stereo unspecified)
inactive: [1] | [2] | [3] | [4] | [5]

COC[C@@H](NC(C)=O)C(=O)NCc1ccccc1
inactive: all assays above

COc1cccc([C@@]2(O)CCCC[C@@H]2CN(C)C)c1
inactive: all assays above

C=C(Cl)CCl
inactive: [1] | [2] | [3] | [4] | [5]

O=c1[nH]oc2c1CCNC2
inactive: all assays above

CCOc1cc(OP(=S)(OC)OC)nc(CC)n1
not listed: [6] | [7]
inactive: all other assays above

O=C(O)CBr
inactive: all assays above

CNC(=O)Oc1cc(C)c(N(C)C)c(C)c1
not listed: [8]
inactive: all other assays above

COC1=CC(=O)O[C@@H](/C=C/c2ccccc2)C1
not listed: [7] | [8]
inactive: all other assays above

CC(C)(C)NC[C@H](O)c1ccc(O)cc1Cl
active: [8] 0.0084 µM
inactive: all other assays above

CCC1(c2cccc(O)c2)CCCCN(C)C1 (stereo unspecified)
inactive: [1] | [2] | [3] | [4] | [5]

COP(=O)(OC)O/C(C)=C/C(=O)N(C)C
not listed: [8]
inactive: all other assays above

CC(=O)CN(CC(C)=O)N=O
inactive: all assays above

CCC1(CC)C(=O)C=CNC1=O
not listed: [8]
inactive: all other assays above

CN(C)C(=O)Oc1cc(OC(=O)N(C)C)cc(C(O)CNC(C)(C)C)c1 (stereo unspecified)
not listed: [8]
inactive: all other assays above

CCc1ccc(C2CCNCC2)cc1
inactive: [1] | [2] | [3] | [4] | [5]

ClCOCCl
not listed: [6] | [7]
inactive: all other assays above

OCC(Cl)CCl (stereo unspecified)
inactive: [1] | [2] | [3] | [4] | [5]

CN=CNc1ccc(C)cc1C
not listed: [8]
inactive: all other assays above

CN(C)CCN(C)C
inactive: all assays above

C=C1CC[C@@]2(O)[C@H]3Cc4ccc(O)c5c4[C@@]2(CCN3CC2CC2)[C@H]1O5
not listed: [8]
inactive: all other assays above

CCOC(=O)N(C)N=O
inactive: all assays above

N#CC(Br)(Br)C(N)=O
inactive: [1] | [2] | [3] | [4] | [5]

Oc1ccc2c3c1O[C@H]1[C@@H](O)C=C[C@H]4[C@@H](C2)NCC[C@@]341
not listed: [6]
inactive: all other assays above

CCOP(=S)(OCC)SCCl
inactive: [1] | [2] | [3] | [4] | [5]

O=C(NC(O)C(Cl)(Cl)Cl)NC(O)C(Cl)(Cl)Cl (stereo unspecified)
inactive: [1] | [2] | [3] | [4] | [5]

CCOP(=O)(CN(CCO)CCO)OCC
not listed: [6] | [7]
inactive: all other assays above

Clc1ccc(C(Cl)(Cl)Cl)cn1
not listed: [6] | [7]
inactive: all other assays above

Reference: PubChem BioAssay (Tox21)
